These results are taken from PubChem BioAssay (NCI).

What all share (experiment): NCI-60 one-dose screen, 48 h (100 = growth as untreated, 0 = no growth, -100 = all killed)
Common to all, as to conditions: 10 µM unless noted

Assay [1] deals with NCI-H23 lung.
Assay [2] relates to NCI-H226 lung.
In assay [3] the test system is NCI-H322M lung.
Assay [4] relates to HOP-62 NSCLC.
Assay [5] has as its system NCI-H460 lung.
Assay [6] has as its system HOP-92 NSCLC.
Assay [7] deals with NCI-H522 lung.
The subject of assay [8] is A549/ATCC NSCLC.
Assay [9] deals with 786-0 renal.
The subject of assay [10] is COLO 205 colon.
Assay [11] has as its system DU-145 prostate.
Assay [12] relates to K-562 leukemia.
Assay [13] relates to MDA-MB-231 breast.
In assay [14] the test system is RXF 393 renal.
Assay [15] concerns SF-268 CNS.
Assay [16] has as its system SF-295 CNS.
For assay [17], the system named is SF-539 CNS.
Assay [18] relates to UACC-257 melanoma.
Assay [19] relates to M14 melanoma.
The test system of assay [20] is MALME-3M melanoma.

Compounds without any hit were thinned out: in the full panel of roughly 83,000, 20% have a hit.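 Plates (96-well) were seeded with cells, treated with compound at one concentration, and incubated for 48 hours before percent growth was determined.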 Unmarked numbers belong to inactive results. Calls of active or inactive are those of the source. The calls were made as follows: active = growth percent below 10; inactive = the rest.

For `Fc1ccc2[nH]cc(-c3nc(-c4c[nH]c5ncccc45)cs3)c2c1`, the growth in assay [1] is 43.7%; in [2] it was 47.4%; in [3], 74.6%; in assay [4], 47.6%; in assay [5], 9.85% (active); in assay [6], 24.3%. For the same compound, the growth in assay [7] was -7.49% (active); in assay [8] it was 31.1%; in assay [9], 41.5%; in [10], 45.1%; in [11] it was 30.5%; in [12] it was 16.9%. Besides, the growth in assay [13] is 44.4%; in assay [14], 55%; in assay [15] it was 48.9%; in [16], 17.8%; in assay [17] it was 27.3%; in assay [18], 53.8%. Further, the growth in [19] was 46.1%.
On to `CC(=O)Oc1ccccc1C(=O)/C=C/c1cccc([N+](=O)[O-])c1`, for which the growth in assay [1] is 87.9%; in assay [2] it was 94.2%; in assay [3] it was 99.2%; in [4] it was 99.2%; in assay [5], 82.5%; in assay [6], 69.8%. Besides, the growth in [7] was 55.9%; in assay [8], 95.6%; in [9], 81.6%; in [10], 86.7%; in assay [11] it was 75%; in [12], 28.1%. In addition, the growth is 85.2% in [13]; 60.4% in assay [14]; 62.6% in assay [15]; 68.7% in assay [16]; 80.8% in assay [17]; 103% in assay [18]. Further, the growth in assay [19] was 96.4%.
Take `O=C(O)c1cccc2c1C(=O)N(c1ccc3c(c1)Cc1ccccc1-3)C2=O`: the growth in assay [1] is 122%; in assay [2], 111%; in assay [3] it was 111%; in assay [4], 112%; in assay [5], 117%; in assay [6] it was 109%. The growth was 92.3% in [7]; 98.6% in assay [8]; 107% in assay [9]; 121% in [10]; 116% in assay [11]; 105% in assay [12]. Besides, the growth in assay [13] was 113%; in assay [14] it was 110%; in assay [15], 117%; in [16], 121%; in [17], 110%; in [18] it was 109%. Also, the growth in assay [19] was 119%.
For `Cn1cc(-c2csc(-c3cn(C(=O)OC(C)(C)C)c4ccc(Br)cc34)n2)c2cccnc21`, the growth in assay [1] is 92.2%; in assay [2], 101%; in [3] it was 88.9%; in assay [4], 99.2%; in [5], 62.3%; in assay [6] it was 98.7%. Besides, the growth in [7] was 96.3%; in assay [8], 78.5%; in assay [9], 99.9%; in assay [10] it was 86%; in assay [11] it was 108%; in assay [12], 97.6%. Moreover, the growth in assay [13] is 75.3%; in assay [14], 88.5%; in assay [15] it was 94.7%; in assay [16], 79.8%; in assay [17] it was 106%; in assay [18] it was 114%. Moreover, in assay [19], the growth was 104%.
For the compound `Cc1nn2c(-c3nc4cc(Cl)c(Cl)cc4[nH]3)c(-c3ccc(F)cc3)nc2s1`, the growth in [1] is 55.8%; in assay [2], 4.31% (active); in [3] it was -20% (active); in [4], -36.8% (active); in [5] it was -13.4% (active); in [6], -7.53% (active). Also, the growth in [7] is 65.2%; in assay [8], 5.51% (active); in assay [9], -79.5% (active); in [10] it was 17.7%; in [11], 52.8%; in assay [12] it was 68%. Also, the growth in assay [13] is -12.9% (active); in assay [14] it was -5.06% (active); in assay [15] it was 28%; in [17], 6.21% (active); in [18] it was -21% (active); in assay [19] it was 30.1%.
`COc1cnc2c(c1)C(=O)c1c-2n(CCCN2CCN(CCO)CC2)c(=O)c2cc([N+](=O)[O-])ccc12`: the growth in assay [1] was -40.2% (active); in assay [2] it was 64%; in assay [3], -20.4% (active); in assay [4], 39.8%; in assay [5], -75.7% (active); in assay [6], 76.9%. For the same compound, the growth is 38.3% in assay [7]; -88.9% (active) in [8]; -85.4% (active) in assay [9]; 62% in assay [10]; 43.3% in [11]; -26.6% (active) in assay [12]. The growth in [13] was -35.8% (active); in [14], 74.3%; in [15] it was 31%; in [16] it was 29.2%; in [17], 57.5%; in assay [19] it was 18.2%.
In the case of `C#CCC(C)(O)/C=C/C1=C(C)CCCC1(C)C` (stereo not given), the growth in assay [1] is 94.5%; in assay [2] it was 85.4%; in assay [3] it was 99.4%; in assay [4], 96.9%; in assay [5], 103%; in assay [6] it was 84%. In addition, the growth in assay [7] is 75.5%; in [8] it was 69.8%; in assay [9], 92.6%; in assay [10], 113%; in [11] it was 103%; in assay [20], 90%. In addition, the growth in assay [13] is 99.3%; in assay [14] it was 100%; in assay [15] it was 95.6%; in [16], 95.4%; in assay [17], 102%; in [18] it was 76.4%. In addition, in assay [19], the growth was 89.4%.
With `C(=C\c1c[nH]c2ccccc12)/c1ccc2ccccc2n1`, the growth was 91.3% in assay [1]; 76.5% in assay [2]; 77.5% in assay [3]; 89.6% in [4]; 79.7% in [5]; 61.3% in assay [6]. Moreover, the growth is 53.8% in assay [7]; 63.3% in assay [8]; 77.8% in [9]; 84.4% in assay [10]; 92.7% in [11]; 51.9% in assay [12]. Moreover, the growth in assay [13] is 56.4%; in assay [14] it was 92.1%; in assay [15] it was 71.4%; in assay [16], 81.4%; in [17], 87.9%; in assay [18], 90.2%. Besides, the growth in assay [19] is 82.2%.
